Assay outcomes deposited in PubChem by several laboratories.
EP2 antag – inhibitors of human EP2 prostaglandin E2 receptor; P43116; C6 glioma cells expressing human EP2, cAMP TR-FRET; cells stimulated with saturating PGE2; inhibition, % at 25 µM; 260,000 compounds, 0.52% hits; AID 1422;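 active = percent inhibition above 40 after rounding to a whole number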;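 note: rat C6 glioma host cells with rolipram phosphodiesterase inhibitor present; the protocol text gives 20 µM as final concentration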
Target sequence (P43116 whole entry, looked up): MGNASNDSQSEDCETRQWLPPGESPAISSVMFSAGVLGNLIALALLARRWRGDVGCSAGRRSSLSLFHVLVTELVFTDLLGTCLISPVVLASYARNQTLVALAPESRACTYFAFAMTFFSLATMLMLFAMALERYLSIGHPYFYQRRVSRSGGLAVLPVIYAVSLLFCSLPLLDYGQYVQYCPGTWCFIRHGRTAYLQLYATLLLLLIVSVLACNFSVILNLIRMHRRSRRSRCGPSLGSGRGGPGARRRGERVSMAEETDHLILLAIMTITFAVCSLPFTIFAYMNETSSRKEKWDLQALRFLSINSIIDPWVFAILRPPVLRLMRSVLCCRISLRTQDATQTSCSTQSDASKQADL
Avidin fluor – avidin bead compound fluorescence profile | Avidin beads, compound fluorescence 488/530 nm, flow cytometry; active compounds read high | fluorescence (KMESF) at 10 µM | 220,000 compounds, 0.38% hits; in the data active = fluorescence above about 47
EP2 mod – modulates human prostaglandin E2 receptor EP2 signaling; 260,000 compounds, 0.83% hits; AID 940; P43116; EP2-expressing cells, cAMP HTRF FRET, PGE2 co-stimulation; induction, % at 25 µM;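 active = compounds whose cAMP rise, as percent of the full-agonist control response, exceeds 60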;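 note: rat C6 glioma line stably carrying human EP2 under a CMV promoter; the protocol text gives 20 µM as final concentration; 100% = response of wells given 1 µM PGE2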
GSH bead fluor – GSH bead compound fluorescence profile; 190,000 compounds, 0.25% hits; GSH beads flow cytometry, compound fluorescence 488/530 nm; active compounds read high; fluorescence (KMESF) at 10 µM; AID 1776; in the data active = fluorescence above about 89;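 note: glutathione beads carrying GST-tagged Bcl family fusion proteins plus one bare bead set; values are compound well signal with DMSO vehicle wells as background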
Efa HMGR inh – blocks class II HMG-CoA reductase of Enterococcus faecalis. purified E. faecalis HMGR, NADPH absorbance 340 nm kinetic. inhibition, % at 10 µM. 190,000 compounds, 0.41% hits;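 active = inhibition above a set limit, the median over all tested compounds plus 3 SD, cut at about 9.5% in these data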;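 note: enzyme runs in reverse so mevalonate oxidation gives rising NADPH absorbance; 0% = complete reaction with DMSO and 100% = background rate lacking mevalonate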
The depositor's hits bear a star; . = not tested or not shown. An excerpt weighted towards active compounds, which were near 2.1% of everything screened.

SMILES	EP2 antag	Avidin fluor	EP2 mod	GSH bead fluor	Efa HMGR inh
CCc1cc2cc3c(cc2nc1SCC(=O)Nc1nc2c(s1)CCCC2)OCO3	23	.	77*	.	.
CCCCCCCCOC(=O)C1=C(C)Nc2nnnn2C1c1cccs1 (stereo unspecified)	3	7	66*	18	1
O=C1c2ccsc2SCCN1Cc1ccc(Cl)cc1	11	24	15	23	-1
Cc1sc(N)c(C(=O)c2ccc(Br)cc2)c1C	14	.	71*	.	.
O=C(Cc1ccc(Br)cc1)N(Cc1ccccc1)c1ccccn1	3	59*	45	27	-5
COc1ccc(C)cc1N(C(=O)Cc1cccs1)C(C(=O)NC1CCCC1)c1ccc(C)o1 (stereo unspecified)	11	.	75*	.	.
CC(C)N1CCN(Cc2ccc(Sc3nncn3C)o2)CC1CCO (stereo unspecified)	7	6	66*	.	.
COC(c1ccccc1)c1nnc(CCC(=O)NCCC(C)C)o1 (stereo unspecified)	7	10	12	16	16*
Cc1ccc(N2CCCn3c2cc(C)c(C#N)c3=O)cc1C	10	8	-66	17	9.8*
C[C@H]1[C@H](C)CC[C@@]2(C(=O)O)CC[C@@]3(C)C(=CC[C@H]4[C@]5(C)C[C@H](O)[C@@H](O)[C@@](C)(CO)[C@H]5[C@H](O)C[C@@]43C)[C@H]12	43*	.	31	.	.
CSC1=NC(=O)/C(=C\c2cccc3ccccc23)S1	9	200*	-41	11	1
COc1ccc(/C=N/Nc2nc(Nc3ccccc3)nc(N3CCCC3)n2)cc1	7	78*	-27	24	11*
O=C(O)C(Cc1ccccc1)N1C(=O)c2ccccc2C1=O (stereo unspecified)	6	18	5	10	2
C#CCOc1c(Cl)cc(-c2nc3sc4c(c3c(=O)[nH]2)CCCC4)cc1OCC	8	.	6	.	.
COc1ccc(-c2cc3ccccc3oc2=O)cc1NC(=O)c1ccc(Br)o1	15	47*	30	30	-7
CC1Oc2ccccc2N(CC(=O)NCc2ccco2)C1=O (stereo unspecified)	4	.	-17	.	.
COc1ccccc1N1C(=O)C=C(Sc2nc(C)cc(C)n2)C1=O	42*	6	-61	.	.
Cc1nc2nc(C)c([N+](=O)[O-])c(=O)n2[nH]1	12	.	19	.	.
CCOC(=O)Cn1nc(C)n2c(cc3ccsc32)c1=O	10	.	-14	.	.
O=C1C2CCCCC2C(=O)N1Cc1ccccc1 (stereo unspecified)	5	10	-4	17	-1
Cc1cc(C)n2c(SCCC(C)C)nnc2n1	-10	9	20	255*	4
CC(C)N(CCC(=O)c1ccc2ccccc2c1)Cc1ccccc1	76*	.	-11	.	.
CCOC(=O)c1cc(-c2ccc(OC)cc2)n(CCC(=O)NC2CCN(Cc3ccccc3)CC2)c1C	5	20	-9	11	10*
Cc1ccc(C)c2[nH]c(=O)c(C(c3nnnn3C3CCCC3)N3CCc4ccccc43)cc12 (stereo unspecified)	10	.	101*	.	.
COc1cc(OC)c(S(=O)(=O)N2CCCC2)cc1S(=O)(=O)N1CCCC1	14	.	-32	.	.
SMILES	EP2 antag	Avidin fluor	EP2 mod	GSH bead fluor	Efa HMGR inh
CC(=O)/C=C(\C)Nc1ccc(-c2cnc(-c3ccccc3)o2)cc1	20	11	-26	15	2
CS(=O)(=O)c1ccc2nc(NC(=O)c3cccs3)sc2c1	15	56*	3	16	-1
CCC1Oc2ccccc2N(CC(=O)NCc2ccco2)C1=O (stereo unspecified)	5	5	4	24	41*
Cc1ccccc1NC(=O)/C(=C/c1cccs1)NC(=O)c1ccco1	4	7	-1	19	-1
N=c1sc2ccccc2n1CCS (tested in a mixture with another compound)	57*	.	-27	.	.
Cc1sc(N)c(C(=O)c2ccccc2)c1C	8	248*	10	10	7
NNC(=O)CNC(=O)c1cccs1	14	.	18	.	.
Cc1[nH][nH]c(=O)c1C(c1ccc(-c2ccc(Cl)c(Cl)c2)o1)c1c(C)[nH][nH]c1=O	3	13	-6	26	9
CCOc1ccc(OCC)c(NC(=O)CSc2nc(C)nc3sc(C)c(C)c23)c1	10	.	42	.	.
Cc1ccc(C(C)C)c(OCC(=O)NC(=S)NCc2cccnc2)c1	11	.	-14	.	.
CCOC(=O)c1sc(NC(=O)CSc2nccc(C)n2)nc1C	1	31	-14	12	19*
Cc1cc(SCC(=O)c2ccc(Br)cc2)cc(C)[o+]1	48*	.	16	.	.
CC(=O)N(C1=C(Cl)C(=O)c2ccccc2C1=O)C1CCCCC1	124*	2	-30	.	.
O=C(Cn1nc(-c2ccc(F)cc2)n(-c2ccncc2)c1=O)NC1CC1	.	.	3	.	.
Cc1ccc(C(=O)CSc2nc3cc4c(cc3cc2C)OCO4)cc1	7	.	-23	.	.
O=C(Nc1ccc(S(=O)(=O)N2CCOCC2)cc1)c1ccc([N+](=O)[O-])o1	49*	5	-43	.	.
CN1/C(=C\C=C2/C(=O)Oc3ccccc3C2=O)C(C)(C)c2ccccc21	9	90*	-26	68	-3
CCCC(c1nnnn1C(C)(C)C)N(Cc1ccccc1)Cc1cc2c(C)cc(C)cc2[nH]c1=O (stereo unspecified)	10	.	31	.	.
CCOC(=O)CSc1nc(C)c2cc(C)c(C)cc2n1	9	10	20	10	13*
O=C(Nc1cccc(F)c1)NC1CC2CCCC(C1)N2C1CC1 (stereo unspecified)	3	8	-30	6	-1
CC(C)c1ccc(CN(Cc2ccco2)C(=O)c2cc3ccccc3oc2=O)cc1	8	.	-35	.	.
O=C(CSc1nnc(-c2ccccc2)o1)N(C1CCCCC1)C1CCCCC1	16	.	76*	.	.
O=S(=O)(c1ccc(F)cc1)N1CCC(N2CCCC2)CC1	12	88*	-4	22	-2
Cc1ccc(C(=O)C2=C(O)C(=O)N(Cc3ccccc3)C2c2cccnc2)o1 (stereo unspecified)	17	36	61*	18	0
O=C(CSc1nc(-c2ccccc2)nc2ccccc12)NC1CCCC1	12	.	16	.	.
SMILES	EP2 antag	Avidin fluor	EP2 mod	GSH bead fluor	Efa HMGR inh
O=C(c1ccncc1)N(Cc1nc2ccccc2c(=O)[nH]1)Cc1cccs1	10	.	1	.	.
CCCCOC(=O)CSc1nc(N)c(C#N)c(-c2ccc(OC)cc2)c1C#N	15	10	41	30	1
COc1ccc(C(c2nnnn2C2CCCCC2)N2CCN(c3ccccc3F)CC2)cc1OC (stereo unspecified)	13	.	-4	.	.
CCc1cc2ccccc2nc1SCC(=O)c1cccc(OC)c1	9	.	53	.	.
O=C1OC2(c3ccc(O)cc3Oc3cc(O)ccc32)c2c1c(-c1ccccc1)c(-c1ccccc1)c(-c1ccccc1)c2-c1ccccc1	45*	.	5	.	.
COc1ccc(C(=O)NC(=S)Nc2ccc(S(=O)(=O)Nc3nccs3)cc2)cc1OC	43*	.	-138	.	.
O=S(=O)(NC1CCCCCC1)c1cccs1	6	.	-7	.	.
